Shown is part of a subset that was picked to be rich in hits.
ST2 IL33 inh = blocks human ST2 binding to IL-33 | AlphaLISA ST2-Fc/biotin-IL-33 interaction, 1 h | actives 2.3% (n = 78,000) | AID 1259354 | inhibition, % for hits at 17 µM | Q01638; in the data active = inhibition above about 30%
Target sequence (Q01638 whole entry, looked up): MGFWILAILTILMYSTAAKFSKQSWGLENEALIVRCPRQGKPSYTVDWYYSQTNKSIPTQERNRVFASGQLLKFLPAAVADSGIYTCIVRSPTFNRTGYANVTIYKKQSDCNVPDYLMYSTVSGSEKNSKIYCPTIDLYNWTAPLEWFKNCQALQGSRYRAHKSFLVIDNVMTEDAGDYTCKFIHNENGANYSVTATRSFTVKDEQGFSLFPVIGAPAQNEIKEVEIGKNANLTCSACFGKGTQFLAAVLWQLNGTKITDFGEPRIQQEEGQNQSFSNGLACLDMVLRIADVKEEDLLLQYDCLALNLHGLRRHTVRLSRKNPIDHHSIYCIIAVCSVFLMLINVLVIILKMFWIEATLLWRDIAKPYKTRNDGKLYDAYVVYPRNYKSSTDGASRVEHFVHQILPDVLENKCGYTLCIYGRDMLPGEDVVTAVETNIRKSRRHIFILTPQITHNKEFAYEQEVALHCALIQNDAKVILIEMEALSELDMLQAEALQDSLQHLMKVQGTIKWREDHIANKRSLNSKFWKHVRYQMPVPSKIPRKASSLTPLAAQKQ
Active calls of the source: *; i = inactive; ! = not confirmed by another sample.

SMILES	ST2 IL33 inh
CC(C)CCNC(=O)c1ccc(C(C)C)cc1	i
CCc1ccc(C(=O)CC2(O)C(=O)Nc3ccccc32)cc1 (configuration not stated)	i
O=C(c1ccccc1NS(=O)(=O)c1ccc2c(c1)OCCO2)N1CCCC1	i
CCOC(=O)c1c(NC(=O)c2ccc(Cl)s2)sc2c1CCN(C)C2	i
COc1ccc2cc3cc(C(=O)NCCCN4CCCCCC4)oc3nc2c1	31%*!
CN1CCN(C(=O)c2ccc(CS(=O)(=O)c3ccc(Br)cc3)o2)CC1	i
CCOC(=O)Cn1c(=O)n(-c2ccc(F)cc2)c2nc(-c3cccnc3)nc(C(N)=O)c21	i
O=C(O)c1cccc(NC(=O)c2cccc(S(=O)(=O)Nc3ccc(Cl)cc3)c2)c1	i
CCc1nc(-c2nccn2-c2ccc(OC)c(Cl)c2)c(C)[nH]1	i
COC(=O)c1ccc(C2Nc3ccccc3C(=O)N2c2ccc(F)c(Cl)c2)cc1 (configuration not stated)	i
CCOC(=O)C(C)(C)Sc1nc2c(c(=O)n1-c1ccc(Br)cc1)SCC2	i
Cc1cccc(CN2CCCC3(CCN(c4nc(C)cnc4C)C3)C2=O)c1 (configuration not stated)	i
Cc1c(C(C)NCCCc2ccccc2)cnn1-c1cccc(F)c1 (configuration not stated)	i
CC1(C(=O)NCc2cccnc2)CCC(=O)N1CCN1CCOCC1 (configuration not stated)	i
CCOc1ccccc1NC(=O)c1cc2cc3ccc(OC)cc3nc2o1	i
CCOc1ccc(-c2nnc3cccc(Cl)n23)cc1OC	41%*
Cc1nn(C)c(C)c1S(=O)(=O)N1CC(c2ccccn2)C1	i
Cc1[nH]c2ccccc2c1C(=O)CCC(=O)O	i
Cn1c(=O)c2c(nc(Oc3ccc4c(c3)OCO4)n2Cc2ccc(Cl)cc2)n(C)c1=O	i
CCc1ccc(S(=O)(=O)N=C2C=C(Nc3cccc(C(=O)O)c3)C(=O)c3ccccc32)cc1	52%*
Cc1c(F)cccc1NC(=O)c1ccc(Cl)cc1	i
CCOc1ccc(NC(=O)Cc2ccc(OC)cc2)cc1	i
Cn1c(=O)c2c(nc(OCCc3ccccc3)n2Cc2ccccc2F)n(C)c1=O	30%*
COc1ccc(NC(=O)NC2CCCN(C3CCCCCC3)C2)cc1OC (configuration not stated)	i
COc1cc([N+](=O)[O-])ccc1NC(=O)c1c(C)nn(-c2ccccc2)c1Cl	i
SMILES	ST2 IL33 inh
CCN(CC)S(=O)(=O)c1cccc(C(=O)Nc2ccc(Br)cc2)c1	i
Cc1cc(OCC(O)CNC(C)(C)C)ccc1C(C)C (configuration not stated)	i
CCc1ccc(NC(=O)c2ccc(N(Cc3ccccc3)S(C)(=O)=O)cc2)cc1	i
Cc1nc2c(sc3cc([N+](=O)[O-])cc(Sc4ccccc4)c32)c(=O)n1C	i
Cc1ccccc1NC(=O)CCN1CC(C)CC(C)C1 (configuration not stated)	i
Cc1ccc(C)c(S(=O)(=O)N=C2C=C(Nc3ccccc3)C(=O)c3ccccc32)c1	88%*
Cc1ccc(-c2csc(/C(C#N)=C/c3cccnc3)n2)c(C)c1	34%*
O=C(O)c1cc(-c2ccccc2)nc2c(Cl)cccc12	i
Cc1ccc(N2C(=O)C3CCCCC3C2=O)cc1C (configuration not stated)	i
CC(=O)c1ccc2c(c1)c1ccccc1n2C	i
O=S(=O)(c1ccccc1)c1nc(-c2ccco2)oc1SCc1ccccc1F	i
CC1CCc2c(sc(NC(=O)c3cc(=O)c4ccccc4o3)c2C#N)C1 (configuration not stated)	i
Cc1nn(-c2ccccc2)cc1CN1CCCC(OCc2ccccn2)C1 (configuration not stated)	i
Cc1ccc(NC(=O)c2cccc(S(=O)(=O)N3CCCCC3)c2)cc1	i
COc1ccc(Br)c(C2Nc3ccccc3-c3nnc(SC)nc3O2)c1 (configuration not stated)	i
O=c1/c(=C/c2ccco2)sc2n1CN(c1ccc([N+](=O)[O-])cc1)CN=2	i
O=C(Nc1c[nH]c(=O)[nH]c1=O)c1ccc(N2C(=O)CCC2=O)cc1	i
COc1ccc(N2C(=N)S/C(=C\c3ccccc3[N+](=O)[O-])C2=O)cc1	36%*
COc1ccc(OC)c(C2C=C(Nc3ccccc3)C(=O)N2c2ccccc2)c1 (configuration not stated)	i
O=[N+]([O-])c1ccc(N2CCN(CCO)CC2)cc1	i
O=C(/C=C/c1ccc(-c2ccc([N+](=O)[O-])cc2Cl)o1)c1ccco1	i
O=C(c1cccc([N+](=O)[O-])c1)N1CCOCC1	i
Cc1cc(C)cc(N2CCN(C(=O)CC3NC(=O)NC3=O)CC2=O)c1 (configuration not stated)	i
O=C(CN1C(=O)/C(=C/c2ccccc2F)Sc2ccccc21)NC1CCCC1	i
CC(C)N(C(C)C)S(=O)(=O)c1ccccc1	i
SMILES	ST2 IL33 inh
N#C/C(=C\c1ccc(-c2cccc(C(F)(F)F)c2)o1)C(=O)O	i
CCOc1cc(CN2CCCN(C)CC2)ccc1OC	i
CC1CCC(N2CCN(c3ccccc3)CC2)C1 (configuration not stated)	i
CN(C)CC1(O)CCN(C(=O)c2ccc(C(C)(C)C)cc2)C1 (configuration not stated)	i
C=CCc1cccc(C=Nc2ccc(Br)cc2)c1O	39%*
CN1CCN(CC(=O)N2CCCc3c2c(=O)oc2ccc(OCc4ccccc4)cc32)CC1	39%*
COc1ccc(/C=C(\C#N)c2ccc([N+](=O)[O-])cc2)c(OC)c1	48%*
Cc1cc(C)c(NC(=O)c2cnc3sccn3c2=O)c(C)c1	i
Clc1ccccc1-c1nc(-c2ccccc2)no1	i
Nc1nc(-c2ccc([N+](=O)[O-])cc2)cs1	i
Nc1nc2n(n1)C(c1ccco1)CC(c1ccc(F)cc1)N2 (configuration not stated)	i
O=C(CCc1cccnc1)N1C[C@H]2OC(=O)N(CCN3CCCCC3)[C@H]2C1	i
Cc1ccc(-c2nnc(N(C)C(=O)Cc3ccccc3)s2)cc1	i
Cc1ccn2c(Nc3ccc4c(c3)OCO4)c(-c3ccccn3)nc2c1	31%*
CCOC(=O)C(CC)Sc1nc2c(c(=O)n1-c1ccccc1)SCC2 (configuration not stated)	i
Cc1cc(C)cc(NC(=O)CC(=O)NC(c2cccnc2)C(F)(F)F)c1 (configuration not stated)	i
Cc1ccc(N=Cc2nc(-c3ccccc3)oc2O)c(Br)c1	i
CCCOC(=O)C1=C(C)NC2=C(C(=O)C(C(=O)OC)C(C)C2)C1c1ccc(C)o1 (configuration not stated)	i
Cc1ccccc1N=C1NC(=O)c2cccc([N+](=O)[O-])c21	i
CCc1ccc(-c2cn3c(C(=O)N4[C@@H]5CC[C@H]4CNC(=O)C5)csc3n2)cc1	36%*
O=C(c1ccc(F)cc1)N(Cc1ccccc1)Cc1ccccc1	i
Cc1nnc(C)c2c(C)n(C(C)c3ccccc3)c(C)c12 (configuration not stated)	47%*
CCN1CCCC1CNC(=O)c1cc(-c2ccncc2)nc2ccccc12 (configuration not stated)	i
Oc1c(C=NCCc2ccccc2)[nH]c2ccc(Br)c(Cl)c12	32%*
COc1ccc(CNC(=O)c2cc3cc4ccc(OC)cc4nc3s2)cc1	38%*
N#C/C(=C\c1ccc(Cl)cc1)c1nc(C2CC2)cs1	66%*
Cc1ccc(NC2SC(=O)N(c3ccccc3)C2=O)cc1 (configuration not stated)	i
CC(C)O[C@H]1CN(C(=O)c2ccc(CSc3ncccn3)o2)C[C@@H]1O	i
Cc1ccc(C(=O)N(C)Cc2snnc2C)cc1NC(=O)C1CC1	i

High-throughput results (PubChem BioAssay)
